Casp6 inh: human caspase-6 inhibitors, primary screen, biochemical, VEID-R110 fluorescence, single point, set 2 | purified caspase-6, Z-VEID-R110 cleavage fluorescence | 350,000 tested, 0.53% active | AID 686996, 2013 | inhibition, % at 12.5 µM | P55212;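 active means mean inhibition across replicates at least about 35%, with every replicate also reaching that limit, limit read from the data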;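 further: 0% = median of neutral control wells and 100% = no fluorescence left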
RAD52 inh: RAD52 DNA annealing inhibitors, primary screen, biochemical, FRET, single point, set 2; inhibition, % at 18.7 µM; AID 651710, 2012; DNA repair protein RAD52 homolog (Homo sapiens), P43351; recombinant RAD52 DNA annealing, FRET fluorescence; 360,000 tested, 0.46% active;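 active means every replicate showing at least 50% inhibition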
Target sequence (P43351 whole entry, looked up): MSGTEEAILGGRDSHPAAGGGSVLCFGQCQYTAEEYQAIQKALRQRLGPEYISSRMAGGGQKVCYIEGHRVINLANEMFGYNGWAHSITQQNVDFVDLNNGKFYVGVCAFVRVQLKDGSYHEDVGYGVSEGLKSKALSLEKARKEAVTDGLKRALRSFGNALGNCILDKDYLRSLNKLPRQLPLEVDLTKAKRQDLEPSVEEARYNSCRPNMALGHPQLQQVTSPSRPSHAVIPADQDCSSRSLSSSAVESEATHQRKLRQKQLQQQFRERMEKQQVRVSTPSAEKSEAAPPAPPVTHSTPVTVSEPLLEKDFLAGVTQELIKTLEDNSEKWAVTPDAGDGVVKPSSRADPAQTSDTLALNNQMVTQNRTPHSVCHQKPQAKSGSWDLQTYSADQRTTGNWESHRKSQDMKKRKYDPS
MLL AF4-AF9 inh: inhibitors of AF4 peptide binding to AF9, primary screen, biochemical, AlphaScreen, biotin-AF4 peptide, FLAG-AF9, single point. Protein AF-9 (Homo sapiens), P42568. inhibition, % at 10 µM. 350,000 tested, 0.47% active. AID 651704, 2012;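 active means every replicate reaching a set inhibition limit, whatever the replicate mean, cut at about 25% in these data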;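 further: 0% = plate neutral control median and 100% = total signal loss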
N-glyco inh: increase of ERlucT glycosylation luciferase signal, primary screen, N-linked glycosylation inhibitor project, D54 ERlucT cells, luminescence, set 2; D54 ERlucT glycosylation luciferase reporter, 24 h; percent of 100 nM tunicamycin response; reporter increase, % at 12.5 µM; 360,000 tested, 0.23% active;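 active means mean luciferase reporter signal, scaled so untreated is 0 and the glycosylation-blocking control 100, at or above a set limit in every replicate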;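 further: luciferase carries N-glycosylation sites so blocking glycosylation raises the light; 0% = median of neutral control wells and 100% = median of 100 nM tunicamycin wells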
RAD54 inh: inhibitors of human RAD54 branch migration, primary screen, biochemical, fluorescence, single point; RAD54 Holliday junction branch migration, FAM/BHQ fluorescence; inhibition, % at 10.4 µM; 360,000 tested, 0.14% active;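 active means mean normalized replicate activity at least 40 and at least half of replicates scoring 40 or more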;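 further: 0% = median of neutral control wells and 100% = median of positive control wells; inhibitors cause a drop in the FAM fluorescence signal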
* marks the source's active call; other numbers are inactive results; ? = inconclusive; nt = no result given. Rows were chosen to be rich in hits. Some 1.2% of all compounds tested hit in one or more screens of this group.

SMILES	Casp6 inh	RAD52 inh	MLL AF4-AF9 inh	N-glyco inh	RAD54 inh
CCN1CCCC1CNC(=O)c1cc2c(-c3ccc(Cl)cc3)nn(C)c2s1 (centres undefined)	nt	nt	nt	-4	51*
C[C@@H]1CN([C@H](C)CO)C(=O)c2cc(N(C)C)ccc2O[C@@H]1CN(C)Cc1ccc(-c2ccccc2)cc1	0	11	47*	nt	-14
O=C(Oc1cccc(-n2cnnn2)c1)c1ccccc1	2	-12	-3	-1	nt
C[C@@H]1CN([C@@H](C)CO)C(=O)c2cc(-c3ccccc3)cnc2O[C@H]1CN(C)C	-6	17	-4	nt	-8
CN(C)CC(=O)N1[C@@H]2c3ccc(-c4ccc(F)cc4)c(=O)n3C[C@@H]2[C@@H](CO)[C@@H]1C(=O)NC1CCC1	-2	-4	-13	nt	-2
CCOC(=O)c1c(C)c(C(=O)NCc2ccc(OC)cc2)c(C)n1C	48*	-20	-1	1	nt
CC(C(=O)N(C)C1CCS(=O)(=O)C1)N1C(=O)/C(=C/c2ccc(F)cc2)SC1=S (centres undefined)	4	-26	0	0	nt
Cc1cccc(N2CCN(C(=O)CCC(=O)N3Cc4ccccc4Oc4ncccc43)CC2)c1C	3	-20	47*	-6	2
S=c1[nH]nc(-c2cc(-c3ccccc3)n[nH]2)n1/N=C/C=C/c1ccco1	11	-10	-3	2	12
CCOC(=O)c1sc2nc(N3CCOCC3)c3c(c2c1N)CCC3	nt	nt	nt	2	2
COCC(=O)Nc1ccc2c(c1)OC[C@@H](C)N(CCC(F)(F)F)C[C@@H](C)[C@H](OC)CN(C)C2=O	2	13	-2	nt	1
CCOC(=O)COc1ccc(Br)cc1/C=C\c1[nH]c(=O)[nH]c(=O)c1[N+](=O)[O-]	56*	-9	-2	3	nt
CC(C)(C)c1ccc(S(=O)(=O)/N=C2\C=C(NS(=O)(=O)c3ccccc3)C(=O)c3ccccc32)cc1	50*	-5	6	2	10
C[C@H](CO)N1C[C@H](C)[C@H](CN(C)Cc2ccc(Oc3ccccc3)cc2)Oc2ccc(NC(=O)CCCN(C)C)cc2CC1=O	-10	58*	12	nt	9
CN(C)S(=O)(=O)c1ccc(N2CCCC2)c(C(=O)Nc2nc(-c3ccc(F)c(F)c3)cs2)c1	nt	nt	nt	2	nt
CCc1cc(-c2n[nH]c(C)c2-c2nc3ccccc3n2C)c(O)c(CN2CCN(C)CC2)c1O	-26	17	25*	4	4
O=S(=O)(c1ccc(F)cc1)N1CCCCN2[C@@H](CO)[C@H](c3ccc(-c4ccccc4F)cc3)[C@@H]2C1	0	59*	0	nt	-6
COc1cccc(-n2c(C)cc(/C=C3/C(=N)N4C(=NC3=O)SN=C4S(C)(=O)=O)c2C)c1	43*	-168	1	6	-63
CN(C)CC#Cc1ccc([C@H]2[C@H]3CN(CC4CC4)CCCCN3[C@H]2CO)cc1	0	44	19	nt	-6
CCCCCCCCCCOC(=O)Cn1c(COc2ccccc2C)[n+](C)c2ccccc21	-78	83*	nt	8	?
C/C=C(\C)C(=O)Nc1cccc(C2=NOC3(C2)C[C@@H](C(N)=O)N(C(=O)/C(C)=C/C)C3)c1 (some centres undefined)	4	-15	-2	1	-5
CC(C)CC#Cc1cnc2c(c1)C(=O)N([C@@H](C)CO)C[C@@H](C)[C@H](CN(C)Cc1ccccc1F)O2	-3	12	6	nt	1
c1cc(-c2ccc(C3[C@H]4CNC[C@@H]3N4CC3CCCCC3)cc2)ccn1 (some centres undefined)	-11	-14	29*	nt	nt
COc1ccc(C(=O)/C=C/c2ccc(OCc3ccccc3)cc2)cc1CSCC(=O)O	44*	-9	4	1	11
c1ccc(C2=Nn3c(nnc3-c3n[nH]c4c3CCC4)SC2)cc1	nt	nt	nt	38*	2
